# Inconclusive results are not listed. The source made the active and inactive calls. The calls were made as follows: active = hit-call score of the fitted dose curve at least 0.9, where 1 is the maximum; inconclusive = response in the unintended direction; inactive = score below 0.9.
# How the values were obtained:
# [1] = target: human IkappaB Kinase alpha (IKKa), CHUK (gene 1147) (UniProt O15111); experiment: NVS_ENZ_hIKKa: NovaScreen (NVS) Enzymatic Assay for human IkappaB Kinase alpha (IKKa) (AID 2283167)
# How it was run: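 Compounds first run in duplicate at 25 uM, those meeting threshold (e.g. 30% inhibition) retested to maximum 50 uM. Enzyme activity of recombinant IKKa measured by fluorescence with electrophoretic mobility shift separation, 1 hour post-dosing, DMSO baseline.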
# [2] = target: human Mitogen-Activated Protein Kinase 1 (MAPK 1), MAPK1 (gene 5594) (UniProt P28482); experiment: NVS_ENZ_hMAPK1: NovaScreen (NVS) Enzymatic Assay for human Mitogen-Activated Protein Kinase 1 (MAPK 1) (AID 2283175)
# How it was run: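 Cell-free recombinant human MAPK1 enzymatic assay, fluorescence/electrophoretic mobility shift read at 1 h; loss of signal vs DMSO. Primary screen in duplicate at 25 uM; actives (e.g. ≥30% inhibition) run as concentration-response up to 50 uM.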
# [3] = target: human NIMA (Never In Mitosis Gene A)-Related Kinase 2 (NEK2), NEK2 (gene 4751) (UniProt P51955); experiment: NVS_ENZ_hNEK2: NovaScreen (NVS) Enzymatic Assay for human NIMA (Never In Mitosis Gene A)-Related Kinase 2 (NEK2) (AID 2283188)
# How it was run: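 Compounds were first screened in duplicate at 25 uM, with actives followed up in concentration series. Recombinant NEK2 activity, cell-free, was read 1 h after dosing by fluorescence intensity after mobility-shift separation. Signal loss was scored against DMSO.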
# [4] = target: cAMP-dependent protein kinase catalytic subunit alpha (Homo sapiens) (UniProt P17612); experiment: NVS_ENZ_hPKA: NovaScreen (NVS) Enzymatic Assay for human Protein Kinase A (PKA) (AID 2283192)
# How it was run: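 Cell-free kinase activity read by fluorescence after mobility-shift separation of substrate and product, 1 h post-dosing. Single-concentration duplicate screen (25 uM) preceded singleton concentration series (top 50 uM); loss of signal versus DMSO.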
# [5] = target: Collagenase 3 (Homo sapiens) (UniProt P45452); experiment: NVS_ENZ_hMMP13: NovaScreen (NVS) Enzymatic Assay for human Matrix Metalloproteinase-13 (MMP13) (AID 2283182)
# How it was run: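 Recombinant MMP13 cleaving fluorescent substrate, cell-free, measured 1 h after dosing. Primary duplicate screen at 25 uM; actives tested in concentration-response up to 50 uM; loss of signal relative to DMSO.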
# [6] = target: human Matrix Metalloproteinase-2 (MMP2), MMP2 (gene 4313) (UniProt P08253); experiment: NVS_ENZ_hMMP2: NovaScreen (NVS) Enzymatic Assay for human Matrix Metalloproteinase-2 (MMP2) (AID 2283184)
# How it was run: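 Compounds first screened in duplicate at a single 25 uM, with actives followed up in concentration series. Recombinant human MMP2 cleaves a fluorogenic substrate; fluorescence taken at 1 h, inhibition fitted relative to DMSO.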
# [7] = target: human Matrix Metalloproteinase-3 (MMP3), MMP3 (gene 4314) (UniProt P08254); experiment: NVS_ENZ_hMMP3: NovaScreen (NVS) Enzymatic Assay for human Matrix Metalloproteinase-3 (MMP3) (AID 2283185)
# How it was run: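 Fluorescent substrate turnover by recombinant MMP3 read after 1 h, signal loss scored against DMSO. Compounds first run in duplicate at 25 uM single dose, then actives confirmed by concentration series.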
# Chain of human Matrix Metalloproteinase-2 (MMP2), MMP2 (gene 4313) (P08253 whole entry, looked up): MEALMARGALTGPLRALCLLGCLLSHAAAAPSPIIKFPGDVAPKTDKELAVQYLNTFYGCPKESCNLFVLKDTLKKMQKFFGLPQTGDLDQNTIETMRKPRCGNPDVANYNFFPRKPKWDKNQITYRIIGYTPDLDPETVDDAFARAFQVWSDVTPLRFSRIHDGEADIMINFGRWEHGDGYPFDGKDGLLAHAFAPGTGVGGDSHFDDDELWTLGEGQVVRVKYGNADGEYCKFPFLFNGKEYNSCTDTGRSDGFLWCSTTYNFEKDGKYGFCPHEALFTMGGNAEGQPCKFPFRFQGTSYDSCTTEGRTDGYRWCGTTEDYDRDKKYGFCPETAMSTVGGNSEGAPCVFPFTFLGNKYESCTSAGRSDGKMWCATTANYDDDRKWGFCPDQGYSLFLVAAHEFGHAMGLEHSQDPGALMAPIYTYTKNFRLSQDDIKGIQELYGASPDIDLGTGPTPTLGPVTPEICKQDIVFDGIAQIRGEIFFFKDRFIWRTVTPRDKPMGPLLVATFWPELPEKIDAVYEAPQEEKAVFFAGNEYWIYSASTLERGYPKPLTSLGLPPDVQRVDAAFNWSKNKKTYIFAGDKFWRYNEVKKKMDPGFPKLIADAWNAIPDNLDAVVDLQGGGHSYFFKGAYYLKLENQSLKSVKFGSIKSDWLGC
# Chain of human NIMA (Never In Mitosis Gene A)-Related Kinase 2 (NEK2), NEK2 (gene 4751) (P51955 whole entry, looked up): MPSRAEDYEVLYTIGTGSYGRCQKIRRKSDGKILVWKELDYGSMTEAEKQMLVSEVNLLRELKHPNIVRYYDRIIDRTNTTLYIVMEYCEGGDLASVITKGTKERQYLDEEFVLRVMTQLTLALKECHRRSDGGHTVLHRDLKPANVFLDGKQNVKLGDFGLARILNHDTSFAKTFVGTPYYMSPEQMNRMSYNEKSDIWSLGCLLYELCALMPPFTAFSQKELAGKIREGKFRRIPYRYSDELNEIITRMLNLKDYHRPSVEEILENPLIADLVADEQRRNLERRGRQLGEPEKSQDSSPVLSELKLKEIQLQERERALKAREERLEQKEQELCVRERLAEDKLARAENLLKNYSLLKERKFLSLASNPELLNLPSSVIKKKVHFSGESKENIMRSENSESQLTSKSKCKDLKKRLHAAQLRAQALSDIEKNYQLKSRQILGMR
# Chain of human Matrix Metalloproteinase-3 (MMP3), MMP3 (gene 4314) (P08254 whole entry, looked up): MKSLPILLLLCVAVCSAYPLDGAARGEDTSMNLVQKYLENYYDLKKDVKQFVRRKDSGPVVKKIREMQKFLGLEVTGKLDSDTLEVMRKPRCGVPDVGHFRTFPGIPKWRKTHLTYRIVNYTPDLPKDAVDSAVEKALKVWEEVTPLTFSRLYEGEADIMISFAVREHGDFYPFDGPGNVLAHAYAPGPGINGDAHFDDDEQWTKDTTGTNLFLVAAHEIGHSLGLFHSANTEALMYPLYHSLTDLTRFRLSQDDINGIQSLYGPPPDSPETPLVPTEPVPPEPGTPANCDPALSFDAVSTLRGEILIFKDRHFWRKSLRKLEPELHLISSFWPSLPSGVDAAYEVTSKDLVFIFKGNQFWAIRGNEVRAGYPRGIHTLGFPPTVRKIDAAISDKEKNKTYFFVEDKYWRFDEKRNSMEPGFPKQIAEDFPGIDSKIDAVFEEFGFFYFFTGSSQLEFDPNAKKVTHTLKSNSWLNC
# Chain of human Mitogen-Activated Protein Kinase 1 (MAPK 1), MAPK1 (gene 5594) (P28482 whole entry, looked up): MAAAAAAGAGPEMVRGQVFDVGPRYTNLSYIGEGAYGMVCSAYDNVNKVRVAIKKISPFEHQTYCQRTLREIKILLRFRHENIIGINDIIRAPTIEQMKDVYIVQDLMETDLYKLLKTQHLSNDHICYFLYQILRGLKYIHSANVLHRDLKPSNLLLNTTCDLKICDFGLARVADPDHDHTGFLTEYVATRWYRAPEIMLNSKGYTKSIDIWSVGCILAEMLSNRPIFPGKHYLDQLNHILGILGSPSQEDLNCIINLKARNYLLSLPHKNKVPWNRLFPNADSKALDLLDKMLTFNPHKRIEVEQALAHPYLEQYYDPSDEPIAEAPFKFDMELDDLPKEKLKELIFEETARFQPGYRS
# Chain of human IkappaB Kinase alpha (IKKa), CHUK (gene 1147) (O15111 whole entry, looked up): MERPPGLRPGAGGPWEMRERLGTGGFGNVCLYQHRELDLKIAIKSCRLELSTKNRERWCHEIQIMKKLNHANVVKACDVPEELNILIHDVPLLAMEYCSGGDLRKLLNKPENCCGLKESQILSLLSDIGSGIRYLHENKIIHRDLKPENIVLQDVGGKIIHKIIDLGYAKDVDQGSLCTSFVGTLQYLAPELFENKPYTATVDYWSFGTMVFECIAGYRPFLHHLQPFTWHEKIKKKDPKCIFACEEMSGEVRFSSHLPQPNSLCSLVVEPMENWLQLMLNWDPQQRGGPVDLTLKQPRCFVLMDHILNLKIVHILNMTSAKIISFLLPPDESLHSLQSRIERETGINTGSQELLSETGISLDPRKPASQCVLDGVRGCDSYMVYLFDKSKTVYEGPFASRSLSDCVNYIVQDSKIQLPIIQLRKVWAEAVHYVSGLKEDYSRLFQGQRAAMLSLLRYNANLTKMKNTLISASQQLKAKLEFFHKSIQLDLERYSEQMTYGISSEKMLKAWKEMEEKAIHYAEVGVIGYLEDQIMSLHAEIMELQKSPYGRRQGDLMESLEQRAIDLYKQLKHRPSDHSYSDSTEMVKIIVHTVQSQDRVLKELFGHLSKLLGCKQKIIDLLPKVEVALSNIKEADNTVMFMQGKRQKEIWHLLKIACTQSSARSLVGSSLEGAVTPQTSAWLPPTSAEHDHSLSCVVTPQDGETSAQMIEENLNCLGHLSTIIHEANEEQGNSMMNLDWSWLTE
smiles,measurement,setting,value
O=S(=O)(O)C(F)(F)C(F)(F)C(F)(F)C(F)(F)C(F)(F)C(F)(F)F,outcome,[1],inactive
same,outcome,[2],inactive
O=C(O)C(F)(F)C(F)(F)C(F)(F)C(F)(F)C(F)(F)C(F)(F)C(F)(F)C(F)(F)F,outcome,[1],inactive
same,AC50,[3],40.7 µM (active)
same,outcome,[4],inactive
CCNc1nc(NC(C)C)nc(SC)n1,outcome,[2],inactive
CCCCCCCCCC[N+](C)(C)CCCCCCCCCC,outcome,[5],inactive
CC(C)C(=O)OCC(C)(C)C(OC(=O)C(C)C)C(C)C (stereo not drawn),outcome,[6],inactive
O=NN(c1ccccc1)c1ccccc1,outcome,[6],inactive
CO/C=C(/C(=O)OC)c1ccccc1COc1cccc(C(F)(F)F)n1,outcome,[7],inactive
O=C(O)C(F)(F)C(F)(F)C(F)(F)C(F)(F)C(F)(F)C(F)(F)C(F)(F)C(F)(F)C(F)(F)F,AC50,[7],12.5 µM (active)
c1cc2ccc3cccc4ccc(c1)c2c34,outcome,[3],inactive
CC1=C2C[C@H]3[C@@H](CC=C4C[C@@H](O)CC[C@@]43C)[C@@H]2CC[C@]12O[C@@H]1C[C@H](C)CN[C@H]1[C@H]2C,outcome,[4],inactive

# — PubChem BioAssay (EPA / NIEHS)
